In all, about 290,000 compounds went through this assay and about 3,000 (1%) were called active. The sample holds actives, similar compounds and a random draw of the others, so the mix is not that of the screen. Values without a mark were called inactive. Cut-off read from the data, not from the text of the source: active = inhibition mostly above about 36% (no sharp cut-off); inactive = mostly below about 34%.

The nature of the experiment: inhibition of NOD1-driven NF-kB reporter – cell-based, luminescence, uHTS, primary screen (AID 1578).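 Note: HEK-293T reporter cells stimulated with the NOD1 agonist gamma-tri-DAP.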 The settings on record: NOD1-driven NF-kB luciferase reporter cells, at 4 µM, active compounds read high. In general terms: A reporter such as luciferase makes a cellular process visible.
For `CCO[C@@H]1OC(C(=O)N2CCN(C)CC2)=C[C@H](c2csc3ccccc23)[C@H]1CCCO`, the inhibition (usually the change of the read-out against control, counted positive when it falls) was -18%.
Under `Cc1nc2cc(-c3ccccc3)[nH]n2c(=O)c1C` stands -59.1%; under `Cc1ccc(C(=O)CSc2cc(C)nc(SCC(=O)c3ccccc3)n2)cc1`, 61.4%; under `CC(C)OC(=O)c1ccc(COC(=O)c2cccc(-c3nnc(-c4ccccc4)o3)c2)cc1`, -13%.
As to `C=CCSc1nnc(N2C(=O)C(O)=C(C(=O)c3ccco3)C2c2ccccc2F)s1` (stereo not drawn), the inhibition is -10.7%.
Turning to `CCOc1cc(C2Nc3ccccc3NC3=C2C(=O)CC(C)(C)C3)ccc1O` (stereo not drawn), the inhibition is -14.4%.
In the case of `O=C(c1ccccc1)c1c[nH]c2ccccc12` it was -14.2%; in that of `COc1cc(OC)c(NC2c3ccccc3C(=O)N2c2cc(C)ccn2)cc1Cl` (stereo not drawn), -37.7%; in that of `COc1ccccc1/C(O)=C(\C#N)c1nc2ccccc2[nH]1`, 5.5%.
In the case of `C/C(=N\NC(=O)c1c[nH]c2ccccc12)c1ccccn1` it was -30.8%.
In the case of `COC(=O)CCC(=O)NNC(=O)C1CC1(c1ccccc1)c1ccccc1` (stereo not drawn) it was 0.4%; in that of `CCN(CC1CCCN(CCc2cccc(F)c2)C1)C(=O)c1ccc(CSC)o1` (stereo not drawn), -11%; in that of `N#Cc1ccc(-c2nc3ccccc3nc2-c2ccccc2)cc1C#N`, 1.3%.
Consider `O=C(CNCc1ccc(F)cc1)Nc1ccc(S(=O)(=O)N2CCOCC2)cc1`, for which the inhibition is -26.8%.
In the case of `O=C(Nc1cn(-c2ccccc2)nc1-c1ccc(Cl)cc1)c1ccccc1` it was -1.1%.
Regarding `O=C(/C=C/c1ccccc1)NC(=S)Nc1ccc(N2CCOCC2)cc1`, the inhibition is -25.8%.
In the case of `Cc1ccc(-n2[nH]c(=O)c(-c3ccccn3)c2C)cc1` it was 65.1% (active).
Under `CC1CC(NC(=O)c2ncn[nH]2)CC(C)(C)C1` (stereo not drawn) stands 84.5% (active); under `Cc1c(C)c2ccc(OCC(=O)Nc3cccnc3)cc2oc1=O`, -45.6%.
As for `O=C(NCCc1csc(-c2ccccc2)n1)c1c(F)cccc1Cl`, the inhibition was -7.4%.
In the case of `CC1CC(NC(=O)c2cnc3n(c2=O)CCS3)CC(C)(C)C1` (stereo not drawn) it was -9%; in that of `C=CCNc1nc(C(=O)OCC(=O)c2ccc(C)c([N+](=O)[O-])c2)cs1`, -31.1%.
Turning to `CCCCCCN1Cc2ccccc2C1`, the inhibition was 5.4%.
Under `O=C(COc1ccccc1CNCc1ccccc1)Nc1ccccc1` stands -69.5%; under `CC(C)CNS(=O)(=O)c1ccc(CCC(=O)Nc2cc(Cl)ccc2Oc2ccccc2)cc1`, 23.4%.
In the case of `CCOc1ccc2nc(SCC(=O)Nc3ccc4c(c3)OCO4)sc2c1` it was 67.3% (active); in that of `COc1ccc(/C=C/c2ccc3c(Br)ccc(O)c3n2)cc1`, 0.6%; in that of `CN(CCO)S(=O)(=O)c1ccc2c(c1)C(=NO)c1cc(S(=O)(=O)N(C)CCO)ccc1-2`, -16%.
Under `O=C(CSc1cccc2cccnc12)N/N=C/c1cccc(O)c1` stands -22%; under `CC(=O)c1cccc(NC(=O)C2C(c3ccccc3)C2(Cl)Cl)c1` (stereo not drawn), -15.1%.
With `Cc1ccc(S(=O)(=O)NC(CC(=O)O)c2cccs2)cc1` (stereo not drawn), the inhibition is -21.8%.
Under `NC1=NC(=O)/C(=C/c2cccc(F)c2)S1` stands -12%; under `COc1ccc(C=O)cc1Cn1ccnc1C`, 62.6% (active).
In the case of `Clc1cccc(-c2nn3c(-c4ccncc4)nnc3s2)c1` it was -14%; in that of `COC(=O)N[C@H](CC(C)=O)c1cccc(C(F)(F)F)c1`, -18.1%.
In the case of `O=C(NC(CC(=O)N1CCN(c2ccc([N+](=O)[O-])cc2)CC1)c1ccccc1)c1ccccc1Cl` (stereo not drawn) it was -5.6%; in that of `CCCCCCc1cc2cc(C(=O)Nc3ccc(OC)cc3)c(=O)oc2cc1O`, -7.5%; in that of `Cc1ccc(Cl)cc1N1CCN(Cc2nnnn2Cc2ccco2)CC1`, -5.9%.
On to `Cc1cc(C(=O)CCl)c(C)n1-c1ccon1`, for which the inhibition was 28.2%.
In the case of `Nc1[nH]nc2nc3ccccc3cc12` it was -21.2%; in that of `OCCCCCNc1ncnc2ccccc12`, 45.8% (active).
In the case of `COc1ccc(C(=O)N2CCC(C(=O)Nc3ccc4c(c3)OCCO4)CC2)cc1` it was -5.6%; in that of `COc1ccc(/C=C2\COc3ccccc3C2=O)c(OC)c1`, -27.3%.
In the case of `O=S(=O)(NCC1CCCO1)c1ccc(-c2ccc(Cl)cc2)cc1` (stereo not drawn), the inhibition was 9.5%.
In the case of `Cc1nc(C(=O)NCc2ccccc2)sc1C1(C)CC(c2cccc([N+](=O)[O-])c2)=NO1` (stereo not drawn) it was -0.1%; in that of `CCOC(=O)CSc1nnc(Cn2c(=O)sc3ccccc32)n1-c1ccccc1C`, 5.4%; in that of `CC(=O)c1cccc(NC(=O)c2ccc(C(=O)Nc3cccc(C(C)=O)c3)nc2)c1`, -11.1%.
Under `COC(=O)c1oc2ccccc2c1-n1cccc1` stands -6%; under `Cc1ccc(S(=O)(=O)N2CCN(C(=O)CSc3nnc(-c4ccco4)o3)CC2)cc1`, -19%; under `COc1ccccc1-c1nc(C#N)c(N2CCN(Cc3ccccc3)CC2)o1`, 13.8%.
As to `CC(=O)Nc1ccc(C2=NN(c3ccccc3)C(c3cccs3)C2)cc1` (stereo not drawn), the inhibition is -0.7%.
Under `CCN1CCN(Cc2ccc(NC(=O)c3cc(NC(=O)C(=O)c4c[nH]c5ccccc45)cc(OC)c3)cc2C(F)(F)F)CC1` stands -3.5%; under `CCOC(=O)c1ccc(N2C(=O)c3n[nH]c(C)c3C2c2cccnc2)cc1` (stereo not drawn), 9.9%; under `COC(=O)c1cc(OC)c(OC)cc1NC(=O)Cc1ccccc1[N+](=O)[O-]`, 53.2%.
In the case of `COCCCNC(=O)Cn1c(=O)n(Cc2ccc(F)cc2)c(=O)c2sccc21` it was -8.2%; in that of `Oc1ccccc1CNc1ccc2c(c1)OCCO2`, -47.1%.
Under `CC(CCN1CCOCC1)c1ccccc1` (stereo not drawn) stands -28%.
As for `O=C(Cn1nnc(-c2cc(C(F)(F)F)cc(C(F)(F)F)c2)n1)NNC(=S)Nc1ccc(Cl)cc1`, the inhibition is 10.2%.
For the compound `Nc1nonc1C(=O)N/N=C/c1ccc(Br)o1`, the inhibition is -6%.
`COc1ccc(CCNC(=O)c2ccc(-c3ccc([N+](=O)[O-])cc3Cl)o2)cc1OC`: the inhibition was 95.8% (active).
In the case of `Cc1cc(C(=O)N/N=C/c2ccc([N+](=O)[O-])o2)c(C)o1` it was 1.4%.
Under `Cc1ncoc1C(=O)N1CCCC(CCC(=O)NCc2ccc(F)c(F)c2)C1` (stereo not drawn) stands -31.1%.
With `CCC(=O)NC(=S)Nc1ccccc1C(=O)NC1CCCCC1`, the inhibition was -10.9%.
In the case of `N=c1ccn(Cc2cccc(Cl)c2)cc1` it was 8.9%; in that of `CCC(C)Oc1cc(-c2ccnc(Nc3cccc(Cl)c3)n2)ccn1` (stereo not drawn), 47% (active).
Take `COc1ccc(-n2c(SCC(=O)Nc3cccc(C(=O)O)c3)nnc2-c2ccco2)cc1`: the inhibition is -20.2%.
Regarding `O=C(O)CCc1ccc(-c2ccc(Br)cc2)n1Cc1ccco1`, the inhibition is -8.6%.
Under `CCOC(=O)/C(=C\c1ccc(OC(F)F)cc1)C1=Nn2c(nnc2-c2ccc(Cl)cc2)SC1` stands 92.7% (active); under `CC(=O)c1nnn(-c2c(F)cccc2F)c1C`, -11.8%.
Under `CCOC(=O)c1c(C)oc2c1C(=O)c1ccccc1C2=O` stands -38.5%.
Under `COc1ccc(OCCOc2ccccc2[N+](=O)[O-])cc1` stands -19.1%; under `O=c1c(-c2ccc(Cl)cc2)c[nH]n1-c1ccccc1`, -5.7%; under `CCCCCn1c2c(c(=N)c3ccccc31)CCC2`, -13.6%.
As to `CCCCC(O)(CCCC)C(=O)NN(C(=O)CCl)c1ccccc1`, the inhibition is 8.2%.
For `CCN1C(=NCC(C)C)N[C@@H](c2cccc(C(F)(F)F)c2)C(C(=O)OC)=C1C`, the inhibition was -18.8%.
Under `Cc1ccc(C)c(OCC(=O)Nc2nc3ccc([N+](=O)[O-])cc3s2)c1` stands -16.9%.
Under `Cc1ccc(NC2=Nc3ccccc3N3C2=Nc2c(c(C)nn2-c2ccccc2)C3c2ccc(O)c(O)c2)cc1` (stereo not drawn) stands 2.5%; under `CC1(C)CC(=O)C(C2=NC(C)(C)Cc3ccccc32)=C(O)C1`, -9.1%.
As for `CCN(C(=O)CSc1nc2cc(C(=O)OC)ccc2c(=O)n1Cc1ccco1)c1cccc(C)c1`, the inhibition was 74% (active).
Under `COc1ccc(N=CC2=C(O)c3ccccc3C2=O)cc1` stands 52.5%; under `CC[n+]1c(/C=C/c2ccc(N(C)C)cc2)ccc2ccccc21`, 0.8%; under `COCCNC(=O)/C(C#N)=C/c1ccc(O)c([N+](=O)[O-])c1`, -50.1%.
Under `CCOc1ccc(-c2[nH]ncc2Oc2cccc(OC)c2)c(O)c1` stands 10.8%; under `CCc1ccc(N/C(SCc2cccc(F)c2)=C(/C#N)C(=O)NCc2ccco2)cc1`, 3.2%; under `Cc1ccc2c(Cl)c(C(=O)Nc3cc(C)on3)sc2c1`, -79.3%.
Under `CCOc1ccc(/C=C/c2c([N+](=O)[O-])c(=O)n(C)c(=O)n2C)cc1` stands -27.7%; under `Cc1c(C(=O)N2CCN(c3ccccc3)CC2)sc2nc3n(c(=O)c12)CCC3`, 0.9%; under `CC(=O)C1=C(O)C(=O)N(Cc2ccccc2)C1c1ccco1` (stereo not drawn), -9.8%.
With `CC(=O)/C(C#N)=C1\NC(=O)C(Cc2ccccc2Cl)S1` (stereo not drawn), the inhibition was 14.5%.
Under `CCc1cc2c(=O)[nH]c(-c3ccccn3)nc2s1` stands 112% (active); under `Nc1ccc(NC2C[C@@H](C(=O)O)NC2=O)cc1` (stereo partly drawn), -25.3%; under `Cc1cc(/C=C2\SC(=S)NC2=O)c(C)n1-c1cccc(O)c1`, -11.9%.
In the case of `Cc1cccc(C)c1NS(=O)(=O)c1ccc2c(c1)C(=O)c1ccccc1C2=O` it was -19.6%.

These data come from PubChem BioAssay AID1578 (Sanford-Burnham Center for Chemical Genomics, 2009).
